Experimental data as given in the supplement of paper PMC6555819.

What was measured:
Assay in all cases: PBM binding z-score (relative to random genomic background probes); higher = stronger binding; sequences stand for … in GC…GCGATTGACAGCGTAGAATGAAGG
[1] = test system: RARb homodimer (NR concentration 270 nM)
Method in brief: (§1)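 On custom Agilent 4×180K arrays, double-stranded probes with 34-nt variable regions carried direct-repeat seeds, single-nucleotide variants, half-site ablations or random human genomic background. Ligand-free nuclear receptor dimers were applied for 1 h, and binding was read with antibodies against each partner (one per run). Binding z-scores come from regression-normalized fluorescence, with the random background probes as reference.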

[2] = test system: RARg:RXRa (NR concentration 270 nM, RXRa partner concentration 90 nM)
Method in brief: as §1

[3] = test system: RARg homodimer (NR concentration 270 nM)
Method in brief: as §1

[4] = test system: RXRa DBDmut IVT, anti-RXR (DBD mutation: RXRa K156A/R161A, NR concentration 90 nM)
Method in brief: as §1

[5] = test system: RXRa homodimer (NR concentration 180 nM)
Method in brief: as §1

[6] = test system: THRa:RXRa (NR concentration 90 nM, RXRa partner concentration 90 nM)
Method in brief: as §1

[7] = test system: THRa homodimer (NR concentration 90 nM)
Method in brief: as §1

[8] = test system: VDR homodimer (NR concentration 270 nM)
Method in brief: as §1

| Sequence | PBM binding z-score [1] | PBM binding z-score [2] | PBM binding z-score [3] | PBM binding z-score [4] | PBM binding z-score [5] | PBM binding z-score [6] | PBM binding z-score [7] | PBM binding z-score [8] |
| --- | --- | --- | --- | --- | --- | --- | --- | --- |
| TCGAGGAGGTTACGGGGGCATTCAGGGATGAAGA | 2.61 | 4.51 | 3.37 | 2.51 | 4.12 | 4.31 | 1.88 | 3.86 |
| CGAACTAGGTTAAAGGACAGTGAAAGGCGACGTA | 1.34 | 1 | 1.38 | -0.1 | 0.702 | 0.788 | -0.308 | -0.464 |
| TCATATAGGTTAAGGTGAAAGTCGAACGATATGA | 1.66 | 2.3 | 2.08 | 0.797 | 2.45 | 3.33 | 2.71 | 0.253 |
| TAGCCTAGGTCATGGGCCAGTTTACCACGCGAAC | 3.04 | 4.68 | 4.8 | 0.567 | 4 | 3.22 | 1.42 | 0.669 |
| CCGAGTAGGTTACGAGGGAGCATTCAGTGCGAAT | 0.337 | 0.625 | 0.53 | 0.00513 | 0.6 | 0.829 | -0.661 | -0.171 |
| ATCGGAAGGTCGAGGTGAGTATAGAGAAAGGGAA | 2.14 | 2.38 | 2.75 | 0.14 | 2.25 | 2.28 | 0.964 | 0.543 |
| CGAACTGGGTCACCAGGACAGTGAAGAGGTTGGA | 2.84 | 4.16 | 4.22 | 0.542 | 3.41 | 2.91 | 0.811 | 0.0235 |
| CCGAGTAGGTTAGGAGGGGGCATTCAGTGCGAAT | 2.05 | 2.89 | 2.76 | 1.76 | 1.87 | 3.46 | 1.44 | 4.12 |
| ATCGAAAGGTCGTGAGGTGTGTATACAGAAAGGC | 2.68 | 4.5 | 4.17 | 1.67 | 4.81 | 2.44 | -0.109 | 1.16 |
| CTATGTAGGTTAAGGGGGTCATACAGTTTGAAAG | 3.95 | 5.39 | 4.06 | 2.32 | 6.26 | 4 | 2 | 5.41 |
| CCTCGGAGGACACCAGGAGGTCAGAGCTGCCAGA | 3.49 | 3.94 | 3.53 | -0.302 | 2.11 | 2.93 | 1.37 | 1.13 |
| CTATGTAGGTAAAGGGGGTCATTCAGTTTGAAAG | 3.55 | 4.43 | 2.93 | 2.5 | 5.6 | 3.66 | 1.73 | 6.01 |
| CCAGAAAGGTGAAAGGTAACTCAGTCTGGTACGC | 1.92 | 3.17 | 2.13 | 0.365 | 4.27 | 1.94 | 0.107 | 0.0179 |
| ATACGTAGGTTATCGGGTCATTCAGTTTGCGCAT | 2.77 | 3.41 | 2.36 | 1.77 | 3.41 | 3.18 | 2.93 | 3.86 |
| ATACCAAGGTGATCGTGAGTTCGTTGATACTAAC | 0.465 | 0.682 | 0.338 | 1.2 | 0.456 | 1.58 | 0.74 | 4.63 |
| CCTGCTAGGTCAATGGTCAGCTAAAGCAGCTCGC | 3.08 | 3.62 | 4.47 | 1.7 | 2.3 | 2.29 | 0.588 | 0.186 |
| CGAACTAGGTCACCACGACAGTGAAGAGGTTGGA | 3.15 | 4.59 | 5.39 | 1.66 | 3.31 | 3.02 | 1.16 | 0.592 |
| CGTCCAAGGTCATAGGAGGTCACTGAAGACAGAT | 5.4 | 7.13 | 7.45 | 4.05 | 7.22 | 5.37 | 3.68 | 5.28 |
| ATATGAAGGTTATCGGGTCATTCAGTTTGCGCAT | 3.17 | 4 | 2.89 | 2.04 | 4.02 | 3.38 | 2.69 | 4.06 |

| Sequence | PBM binding z-score [1] | PBM binding z-score [2] | PBM binding z-score [3] | PBM binding z-score [4] | PBM binding z-score [5] | PBM binding z-score [6] | PBM binding z-score [7] | PBM binding z-score [8] |
| --- | --- | --- | --- | --- | --- | --- | --- | --- |
| ATATGTAGGTTAGGGTCATTCACAAAGTAGGGAA | 3.69 | 3.98 | 3.1 | 2.7 | 5.07 | 4.38 | 2.96 | 3.86 |
| CGAACCAGGTCAAAGGACAGTGAAAGGCGACGTA | 2.94 | 4.32 | 4.33 | 2.36 | 3.81 | 3.21 | 1.24 | 1.15 |
| TAGCCTAGGTCATTGGACCAGTATAGTACGCATC | 2.73 | 3.97 | 4.37 | 1.43 | 3.1 | 2.85 | 0.854 | 1.54 |
| CGAACTAGGACATCCAGGACAGTGAATACATTGA | 0.243 | 0.252 | 0.695 | 0.592 | 0.0939 | 1.78 | 1.4 | 0.467 |
| CTATGTAGCTTAAGGGGGTCATTCAGTTTGAAAG | 3.58 | 4.42 | 3.15 | 2.56 | 5.27 | 3.69 | 2.41 | 6.05 |
| CCTTACGGGTCAGTGACAGGTTATAGCATTTGGA | 2.85 | 4.61 | 3.43 | 1.05 | 3.29 | 2.15 | 0.134 | 0.572 |
| CCTACTGGGCCACGAAAGGTGATTGATTCAGTGA | 1.02 | 0.589 | 0.505 | -0.663 | 0.207 | 1.41 | -0.377 | -0.289 |
| CCTTGCGGGTCACTGACAGGTTATAGCATTTGGA | 2.97 | 5.46 | 4.17 | 1.77 | 4.49 | 2.8 | 0.354 | 0.664 |
| TAGCCTAGGTCAGATCGGGCCAGTCTACGCTATA | 2.16 | 2.51 | 3.36 | -0.601 | 1.31 | 4.1 | -0.0683 | -0.368 |
| ATATGTAGGATATCGGGTCATTCAGTTTGCGCAT | 2.18 | 1.75 | 1.44 | 1.12 | 2.23 | 3.15 | 2.18 | 2.6 |
| CCTTACGGGTCAAGGTTATATCACGGGTGGTACG | 3.52 | 4.98 | 4.79 | 0.822 | 5.52 | 3.11 | 0.96 | 1.54 |
| CGTCGGAGGACAGAAGGTCAGAGCTGTCCGCTTT | 3.36 | 3.56 | 3.38 | 0.338 | 1.83 | 2.08 | -0.192 | 0.136 |
| CGTCCAAGGTCAGCAGGTGAGTGAAAGCGACGTG | 3.84 | 5.23 | 6.27 | 2.47 | 3.87 | 3.28 | 1.95 | 0.692 |
| GCTGCTAGGTCAGGTTGGTCGGCTAACGGGTACG | 2.31 | 2.38 | 3.52 | -0.206 | 0.882 | 1.5 | 0.491 | 0.0919 |
| CGAACTAGGTCAAATGACAGTGAAAGGCGACGTA | 2.7 | 4.37 | 4.97 | 2.03 | 3.11 | 2.6 | 0.29 | 0.337 |
| CGAACTAGGTCAATGGACAGTGAAAGGCGACGTA | 2.45 | 3.17 | 4.17 | 1.14 | 2.14 | 1.93 | -0.00999 | 0.0508 |
| CATAGTTGGTCAAGGTCACACACGCTATAGGTAC | 4.31 | 4.62 | 4.62 | 2.04 | 4.73 | 4.18 | 4.02 | 3.8 |
| ATGTGTAGGTTACATCCGGGTCATTCAGGCTATG | 3.32 | 3.75 | 2.19 | 0.811 | 2.95 | 3.94 | 2.75 | 3.1 |
| CCTACTGGGCCAAAACGGTCATTGATGCCGATAA | 1.39 | 0.276 | 0.635 | -0.682 | -0.274 | -0.206 | -0.538 | -0.184 |

| Sequence | PBM binding z-score [1] | PBM binding z-score [2] | PBM binding z-score [3] | PBM binding z-score [4] | PBM binding z-score [5] | PBM binding z-score [6] | PBM binding z-score [7] | PBM binding z-score [8] |
| --- | --- | --- | --- | --- | --- | --- | --- | --- |
| CCGAGTAGGTTACGAGGGGGCATTTAGTGCGAAT | 2.18 | 3.09 | 2.33 | 1.31 | 2.16 | 3.92 | 0.585 | 2.81 |
| CGAACTAGGTCAAAGGAGAGTGAAAGGCGACGTA | 2.43 | 3.75 | 4.22 | 1.62 | 3 | 2.32 | 0.277 | 0.0165 |
| CCTTACAGGTCACGAGGTTATAGCACGACGAGCG | 4.51 | 6.3 | 6.12 | 2.77 | 6.64 | 3.98 | 1.85 | 2.48 |
| CCTGCTAGGACAATGGTCAGCTAAAGCAGCTCGC | -0.0607 | -0.421 | -0.262 | 0.179 | -0.865 | 0.0505 | -0.399 | -0.794 |
| ACTAGTTGGTCAGCTGGGGTCACACACAATTCGG | 4.07 | 4.45 | 3.92 | 1.28 | 5.58 | 4.71 | 3.54 | 3.33 |
| TCGAGTAGGTTACGGGGGCATACAGGGATGAAGA | 2.05 | 3.68 | 2.84 | 1.44 | 3.07 | 3.53 | 1.18 | 2.83 |
| CAAACTAGGTCACGAAAGGTCAAATTCGAATGAC | 5.85 | 7.7 | 8.41 | 2.5 | 8.21 | 5.14 | 2.56 | 3.46 |
| CGAACTAGGTAACCAGGACAGTGAAGAGGTTGGA | 0.378 | 0.0852 | 0.279 | -0.359 | 0.345 | 1.37 | 0.609 | -0.193 |
| ATATGTAGGTCAGGGTCATTCAGAAAGTAGGGAA | 4.5 | 5.21 | 5.33 | 2.58 | 5.76 | 4 | 2.37 | 4.27 |
| GCTTCCGGGTCAAAGGTTATAGCATGAATAGAAT | 2.99 | 6.81 | 4.53 | 2.8 | 9.29 | 4.61 | 1.46 | 2.25 |
| TCGAGTAGGTTACGGGGGCATTTAGGGATGAAGA | 2.32 | 3.47 | 2.58 | 2.03 | 2.73 | 4.01 | 1.4 | 3.52 |
| GCTGCTAGGTAAGGTTGGTCAGCTAACGGGTACG | 0.738 | -0.277 | -0.313 | -0.185 | -0.296 | 0.277 | -0.184 | -0.0228 |
| ACTAGTTGGTCAGCTGAGGTCACACAAAATTCGG | 4.3 | 4.32 | 4.78 | 1.52 | 4.23 | 5.01 | 5.35 | 3.83 |
| CCTAGTTGGTCAAGGTCTCACACGCTATAGGTAC | 1.32 | 0.677 | 1.21 | 1.08 | 0.272 | 0.956 | 1.03 | 0.887 |
| CCTACTGGGCCAAGGTCATTGACCAGTCAAAGCA | 3.43 | 3.87 | 3.66 | 0.966 | 4.1 | 3.67 | 2.29 | 2.59 |
| AATACAGGGACATCGTAGGCCAGAGTACGCACAG | 0.605 | 0.131 | 0.818 | 0.223 | -0.000453 | 1 | 0.426 | 0.53 |
| GATACAGGGGCAAGGCCAGAGTACGCGTATTGAT | 1.19 | 0.895 | 1.33 | 0.352 | 0.544 | 0.311 | -0.32 | 0.636 |
| CCTACTGGGGCAAAGGTCATTGATTCCAATGCTC | 4.6 | 6.11 | 4.61 | 0.782 | 6.93 | 3.66 | 0.71 | 1.92 |
